From the supplement of paper PMC9694430

Assays:
Experiment in all cases: thermal shift delta Tm vs DMSO control; higher = stronger stabilization (binding)
Conditions in all cases: 12.5 µM; protein concentration 2 µM
[1] = compound: C/C(O)=C(\C#N)C(=O)Nc1cc(Br)ccc1Br
Procedure, shortened: (§1)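 Purified, E. coli-expressed rice kinase domain constructs were tested by differential scanning fluorimetry in 96-well plates: 19.5 μl of 2 μM kinase in 100 mM potassium phosphate pH 7.5, 150 mM NaCl, 10% glycerol, 5 × SYPRO Orange, plus compound in DMSO. Fluorescence was read from 25°C to 95°C at 0.05°C/s. Melting temperatures came from Boltzmann fits, and the shift is the triplicate mean relative to protein with DMSO alone.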

[2] = compound: CC(C)(C)c1cc(C=C(C#N)C#N)cc(Br)c1O
Procedure, shortened: as §1

Tyrphostin 9 = compound: CC(C)(C)c1cc(C=C(C#N)C#N)cc(C(C)(C)C)c1O [Tyrphostin 9]
Procedure, shortened: as §1

Aurora A Inhibitor I = compound: CCN1CCN(C(=O)Cc2ccc(Nc3ncc(F)c(Nc4ccc(C(=O)Nc5ccccc5Cl)cc4)n3)cc2)CC1 [Aurora A Inhibitor I]
Procedure, shortened: as §1

Picropodophyllin (PPP) = compound: COc1cc([C@@H]2c3cc4c(cc3[C@H](O)[C@H]3COC(=O)[C@@H]23)OCO4)cc(OC)c1OC [Picropodophyllin (PPP)]
Procedure, shortened: as §1

Anisomycin = compound: COc1ccc(C[C@H]2NC[C@H](O)[C@H]2OC(C)=O)cc1 [Anisomycin]
Procedure, shortened: as §1

[3] = compound: COc1ccc(N(C(=O)Oc2c(C)cccc2C)c2ccnc(Nc3ccc(N4CCN(C)CC4)cc3)n2)c(OC)c1
Procedure, shortened: as §1

[4] = compound: COc1ccc2c(c1)/C(=C/c1cnc[nH]1)C(=O)N2
Procedure, shortened: as §1

[5] = compound: Cc1ccccc1-n1c(Cn2ncc3c(N)ncnc32)nc2cccc(C)c2c1=O
Procedure, shortened: as §1

[6] = compound: O=c1[nH]c2ccc(Cl)cc2c(N[C@@H]2CN3CCC2CC3)c1-c1nc2ccccc2[nH]1
Procedure, shortened: as §1

[7] = compound: Cn1cc(C2=C(c3cn(C4CCN(Cc5ccccn5)CC4)c4ccccc34)C(=O)NC2=O)c2ccccc21
Procedure, shortened: as §1

Sequence of LOC_OS06G16330-cb003 (as listed by the source): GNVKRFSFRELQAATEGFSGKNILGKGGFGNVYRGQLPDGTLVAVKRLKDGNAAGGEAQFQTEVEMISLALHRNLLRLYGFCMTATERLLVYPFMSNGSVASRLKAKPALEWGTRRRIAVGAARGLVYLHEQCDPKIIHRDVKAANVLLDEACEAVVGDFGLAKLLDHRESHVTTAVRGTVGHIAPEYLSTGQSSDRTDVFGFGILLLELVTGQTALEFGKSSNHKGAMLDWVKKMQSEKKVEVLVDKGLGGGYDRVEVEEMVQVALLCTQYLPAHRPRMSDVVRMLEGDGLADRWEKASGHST
Sequence of LOC_OS06G22820-cb001 (as listed by the source): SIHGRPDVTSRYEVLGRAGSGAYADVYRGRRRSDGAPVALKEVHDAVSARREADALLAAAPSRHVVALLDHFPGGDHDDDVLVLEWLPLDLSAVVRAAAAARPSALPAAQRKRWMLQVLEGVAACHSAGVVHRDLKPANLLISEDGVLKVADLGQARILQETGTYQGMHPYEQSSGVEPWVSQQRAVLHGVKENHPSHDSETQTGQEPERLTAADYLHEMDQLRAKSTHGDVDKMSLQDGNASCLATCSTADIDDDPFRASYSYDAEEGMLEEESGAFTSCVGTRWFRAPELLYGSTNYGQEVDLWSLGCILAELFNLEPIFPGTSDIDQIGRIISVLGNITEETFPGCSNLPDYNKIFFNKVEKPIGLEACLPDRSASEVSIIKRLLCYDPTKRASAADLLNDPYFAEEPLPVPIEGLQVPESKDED
Sequence of LOC_OS01G52050-cb004 (as listed by the source): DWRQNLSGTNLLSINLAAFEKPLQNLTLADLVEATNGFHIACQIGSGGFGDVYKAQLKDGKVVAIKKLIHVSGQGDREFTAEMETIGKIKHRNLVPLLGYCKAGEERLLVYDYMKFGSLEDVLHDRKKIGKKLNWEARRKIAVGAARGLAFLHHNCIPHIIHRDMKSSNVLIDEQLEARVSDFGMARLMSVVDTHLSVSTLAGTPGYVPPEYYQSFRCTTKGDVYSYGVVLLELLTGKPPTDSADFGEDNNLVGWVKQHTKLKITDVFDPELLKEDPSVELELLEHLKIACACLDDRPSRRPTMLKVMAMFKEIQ
Sequence of LOC_OS04G41100-cb001 (as listed by the source): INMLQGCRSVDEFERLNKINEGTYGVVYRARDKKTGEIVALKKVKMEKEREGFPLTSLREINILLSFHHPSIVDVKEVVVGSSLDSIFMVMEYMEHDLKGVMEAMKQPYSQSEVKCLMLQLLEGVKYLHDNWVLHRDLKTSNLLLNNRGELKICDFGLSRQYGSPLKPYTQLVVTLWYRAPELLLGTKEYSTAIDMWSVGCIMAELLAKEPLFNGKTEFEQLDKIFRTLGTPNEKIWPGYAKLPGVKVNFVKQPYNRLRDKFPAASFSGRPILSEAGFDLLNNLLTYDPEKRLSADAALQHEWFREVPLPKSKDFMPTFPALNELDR

Target	thermal shift delta Tm [1] [°C]	thermal shift delta Tm [2] [°C]	thermal shift delta Tm (Tyrphostin 9) [°C]	thermal shift delta Tm (Aurora A Inhibitor I) [°C]	thermal shift delta Tm (Picropodophyllin (PPP)) [°C]	thermal shift delta Tm (Anisomycin) [°C]	thermal shift delta Tm [3] [°C]	thermal shift delta Tm [4] [°C]	thermal shift delta Tm [5] [°C]	thermal shift delta Tm [6] [°C]	thermal shift delta Tm [7] [°C]
LOC_OS02G17970-cb001	1.08	2.06	3.2	0.33	0.61	0.2	0.79	0.72	-0.06	0.93	–
LOC_OS03G12390-cb001	1.3	0.42	0.25	5.37	-0.2	-0.29	0.45	4.35	-0.25	4.7	0.52
LOC_OS02G08530-cb003	1.36	1.36	2.26	2.48	0.6	1.28	0.72	2.97	0.37	5.48	0.99
LOC_OS01G57100-cb003	1.78	-0.11	6.29	1.79	0.44	1.09	1.54	1.34	0.63	3.28	–
LOC_OS01G02750-cb003	1.62	1.02	6.7	0.26	0.88	0.6	0.82	2.97	0.47	4.52	-0.47
LOC_OS01G01410-cb001	0.85	0.56	3.01	2.6	-0.11	0.63	0.04	2.18	0.73	3.66	–
LOC_OS01G14860-cb001	1.32	1.24	3.15	3.95	0.29	-0.05	0.07	5.78	-0.1	7.87	–
LOC_OS05G07850-cb002	1.58	4.65	0.08	12.2	-0.91	0.21	7.34	8.01	-0.57	8.76	2.26
LOC_OS01G60700-cb002	1.75	1.51	4.79	0.71	0.4	0.15	1.33	0.77	0.02	1.41	3.52
LOC_OS02G07810-cb001	1.72	2.07	2.29	0.45	0.15	0.03	0.73	0.97	0.6	1.44	–
LOC_OS02G45750-cb003	1.66	-0.03	0.99	3.48	0.36	1.18	2.08	7.07	-0.14	11.3	0.32
LOC_OS03G50810-cb003	0.73	0.71	0.82	3.94	0.16	0.59	0.9	3.03	0.23	5.29	1.38
LOC_OS01G51400-cb002	0.56	0.64	1.62	-0.05	-0.01	0.24	0.03	0.84	0.24	0.3	–
LOC_OS04G57630-cb004	0.3	0.11	-0.37	4.13	0.26	0.15	0.3	1.58	-0.13	1.43	-0.06
LOC_OS03G27990-cb004	0.81	0.8	0.88	1.5	0.02	0.47	0.54	1.69	-0.07	3.66	0.11
LOC_OS01G70970-cb002	0.43	0.94	2.45	4.68	0.24	0.31	0.31	4.78	-0.01	5.08	–
LOC_OS05G43570-cb004	0.83	0.83	1.46	1.76	-0.21	0.46	0.38	0.79	0.31	1.44	1
LOC_OS01G48390-cb002	0.77	0.72	2.01	4.11	0.19	0.33	-0.27	1.32	0.11	1.21	–
LOC_OS01G52050-cb004	0.91	2.42	3.34	1.73	-0.26	0.12	-0.12	4.67	-0.06	9.73	–
LOC_OS06G22820-cb001	0.73	1.01	1.56	-0.07	0.27	0.57	0.55	0.55	0.41	0.64	1

Target	thermal shift delta Tm [1] [°C]	thermal shift delta Tm [2] [°C]	thermal shift delta Tm (Tyrphostin 9) [°C]	thermal shift delta Tm (Aurora A Inhibitor I) [°C]	thermal shift delta Tm (Picropodophyllin (PPP)) [°C]	thermal shift delta Tm (Anisomycin) [°C]	thermal shift delta Tm [3] [°C]	thermal shift delta Tm [4] [°C]	thermal shift delta Tm [5] [°C]	thermal shift delta Tm [6] [°C]	thermal shift delta Tm [7] [°C]
LOC_OS04G41100-cb001	0.64	0.96	1.09	1.62	0.3	0.43	0.13	3.1	0.39	2.42	1.42
LOC_OS07G06570-cb004	0.21	0.05	2.9	0.63	1.02	1	1.01	0.08	1.12	0.51	–
LOC_OS01G60330-cb001	1.6	1.56	4.55	12.3	0.72	0.77	1.23	4.72	-0.01	10.8	–
LOC_OS05G16824-cb004	2.14	-1.4	-0.97	7.48	-3.09	-4.31	1.29	8.5	-1.77	15.4	2.01
LOC_OS03G04050-cb001	0.96	0.99	0.99	0.02	0.1	0.72	0.67	0.53	0.27	0.52	0.69
LOC_OS01G63280-cb003	0.5	0.9	2.28	0.22	-0.03	0.15	0.38	4.22	-0.3	0.81	–
LOC_OS07G07230-cb001	0.39	1.24	0.49	0.3	0.63	0.94	0.5	-0.03	0.41	0.14	0.68
LOC_OS05G30820-cb001	0.57	1.27	0.84	1.39	0.41	0.89	0.33	0.99	0.5	0.98	0.82
LOC_OS02G54510-cb004	0.42	0.85	0.47	1.31	0.14	0.56	0.56	0.44	0.08	1.44	0.65
LOC_OS01G39600-cb002	0.11	3.42	–	3.74	-0.4	-0.07	-0.58	2.01	0.35	6.61	–
LOC_OS01G13800-cb001	0.83	2.05	1.92	0.32	-0.49	0.17	0.12	0.49	0.06	-0.04	–
LOC_OS05G28520-cb001	1.13	0.45	1.67	0.67	0.07	0.12	0.27	0.94	-0.36	0.32	3.85
LOC_OS03G50450-cb001	1.25	0.89	1.36	6.04	0.03	0.61	0.76	1.49	0.18	2.51	0.07
LOC_OS01G67340-cb003	1.03	0.32	-0.32	0.7	0.12	0.35	0.5	4.84	-0.48	2.48	0
LOC_OS01G21960-cb002	1.38	1.5	4.31	2.25	0.41	0.52	0.61	1.85	0.03	3.76	–
LOC_OS02G14120-cb001	0.47	0.92	3.24	8.23	0.5	0.58	0.02	4.75	-0.47	7.91	–
LOC_OS01G10900-cb004	1.47	-0.04	3.61	0.91	0.63	0.16	0.15	1.02	0.1	0.03	–
LOC_OS04G35114-cb001	1.21	0.3	0.89	3.75	0.21	0.57	1.64	6.97	0.13	5.95	1.31
LOC_OS06G16330-cb003	1.18	2.32	0.83	8.9	0.19	-0.28	-0.04	5.39	-0.12	6.83	–
